Source: PubChem BioAssay (NCI)
Compounds without any hit were thinned out: in the full panel of roughly 79,000, 15% have a hit. No stated cut-off is given here; in the data, active means growth inhibition above about 70%; inactive means the rest.

What was measured:
[1] = NCI Yeast Anticancer Drug Screen. Data for the rad50 strain (AID 155);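 further: 0% = growth of vehicle-only cultures of the same strain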; settings: S. cerevisiae rad50 strain growth inhibition; at 50.0 µM; active compounds read high
Method in brief: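 Genetically altered yeast (DNA repair pathway); compound treatment; growth inhibition vs vehicle ctrl.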

[2] = NCI Yeast Anticancer Drug Screen. Data for the mec2-1 strain (AID 157); settings: S. cerevisiae mec2-1 strain, at 50.0 µM, active compounds read high
Method in brief: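 Yeast mec2-1 mutant treated with compound. Readout: growth inhibition vs vehicle controls.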

[3] = NCI Yeast Anticancer Drug Screen. Data for the sgs1 mgt1 strain (AID 161);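 further: 0% = growth of cultures given vehicle only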; settings: S. cerevisiae sgs1 mgt1 strain, at 50.0 µM, active compounds read high
Method in brief: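 Inhibition of yeast growth, normalised to vehicle-treated controls, is reported for a strain bearing genetic alterations in DNA damage repair.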

[4] = NCI Yeast Anticancer Drug Screen. Data for the cln2 rad14 strain (AID 165);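 further: 0% = growth equal to vehicle treated cultures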; settings: S. cerevisiae cln2 rad14 strain, at 50.0 µM, active compounds read high
Method in brief: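 cln2 rad14 yeast strain; compound exposure; growth inhibition read vs vehicle controls.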

[5] = NCI Yeast Anticancer Drug Screen. Data for the bub3 strain (AID 167); settings: S. cerevisiae bub3 mutant strain, at 50.0 µM, active compounds read high
Method in brief: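 Yeast carrying a defined mutation is treated with each compound, and growth is compared with that of vehicle-exposed cells to give inhibition.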

[6] = NCI Yeast Anticancer Drug Screen. Data for the mlh1 rad18 strain (AID 175); settings: S. cerevisiae mlh1 rad18 strain growth inhibition; at 50.0 µM; active compounds read high
Method in brief: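 Yeast w/ defined DNA-repair lesions; compound exposure; growth vs vehicle controls → % inhibition.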

Measured: growth inhibition

CC(C)NC(=O)OCc1c(COC(=O)NC(C)C)c2n(c1-c1ccc(Cl)c(Cl)c1)CCS2(=O)=O
inactive: [1] -0.5% | [2] 2.2% | [3] 4.5% | [4] -36.1% | [5] -1.95% | [6] 8.15%

CC1(C)CC(OP(=O)(OC2CC(C)(C)N(O)C(C)(C)C2)c2ccccc2)CC(C)(C)N1O
inactive: [1] 32.1% | [2] 8.45% | [3] 11.1% | [4] -21.1% | [5] 6.3% | [6] 6.5%

CS/N=C(\c1ccccc1)N1CCOCC1
inactive: [1] -38.2% | [2] -5.7% | [3] -4.95% | [4] -21.1% | [5] 4.25% | [6] 5.2%

C[N+]1(C)C/C(=C\c2ccncc2)C(=O)/C(=C/c2ccncc2)C1
inactive: [1] 0.3% | [2] -2.45% | [3] 14.3% | [4] 5.3% | [5] 1.1% | [6] -10.2%

CCN(CC)CCCNc1ncnc2onc(C)c12
inactive: [1] 15.3% | [2] 15.2% | [3] 2.2% | [4] 6.15% | [5] 1.45% | [6] -9.3%

COc1c(O)c2ccccc2c2cc(O)ccc12
inactive: [1] 6.8% | [2] 25.1% | [3] 23.6% | [4] -14.2% | [5] 56.4% | [6] 10.2%

O=C(O)c1ccccc1C(=O)OC1CC2C=CC1C21CC1 (stereo unspecified)
inactive: [1] -12.2% | [2] -13.2% | [3] -15.3% | [4] -1.9% | [5] -6.2% | [6] -9.75%

CS(=O)CCN=Cc1ccc(N=Nc2ccc(O)cc2)cc1 (stereo unspecified)
inactive: [1] 5.8% | [2] 1.65% | [3] -0.85% | [4] -33.4% | [5] 13.5% | [6] 2.65%

CCOC(=O)/C=C/SCCCC(=O)O
inactive: [1] 1.5% | [2] -1.5% | [3] 0.25% | [4] -22.8% | [5] -4.55% | [6] 42.2%

C/C(CC(=O)Nc1ccccc1C)=N/NS(=O)(=O)c1ccc(C)cc1
inactive: [1] -2.2% | [2] -5.2% | [3] 10.2% | [4] 19.3% | [5] -18.4% | [6] -6.9%

Clc1ccc(CSc2cnnc(SCc3ccc(Cl)cc3)c2SCc2ccc(Cl)cc2)cc1
inactive: [1] -11.4% | [2] 15.2% | [3] -10.9% | [4] -60% | [5] -3.75% | [6] -30.4%

Cc1cc(C)n(-c2ccncc2[N+](=O)[O-])n1
inactive: [1] 7.55% | [2] 17.9% | [3] -2.45% | [4] -13.8% | [5] 9.05% | [6] 0.2%

Cc1cc(C)c(CC#N)s1
inactive: [1] -25.2% | [2] -12.1% | [3] -1.65% | [4] -52.6% | [5] -15.4% | [6] -22.3%

CC(C)NC(=O)c1ccccc1-[s+]1c2ccccc2c(=O)n1C(C)C (stereo unspecified)
inactive: [1] 22% | [2] 1.15% | [3] -11.7% | [4] 3.9% | [5] -2.95% | [6] 9.3%

CCOC(=O)C1C2CCCC(=O)C21 (stereo unspecified)
inactive: [1] 9% | [2] -4.5% | [3] 3.9% | [4] -56.8% | [5] 12.1% | [6] 3.3%

CCCCSC(N)=O
inactive: [1] -1.5% | [2] 0% | [3] -15.1% | [4] 10.7% | [5] 17.3% | [6] 11.2%

CCCCc1ccc(-n2cnc3c(=O)[nH]c(N)nc32)cc1
inactive: [1] 5.15% | [2] 29% | [3] -8.3% | [4] -0.4% | [5] 30.8% | [6] 26.5%

CCc1c2c(cc3c1CC1(C3)Cc3cc4c(c(C(=O)OC)c3C1)CCCC4)CCCC2 (stereo unspecified)
inactive: [1] -18.8% | [2] -16.4% | [3] -20.8% | [4] 9.65% | [5] -14% | [6] -25.9%

Nc1ccc2cccc(O)c2c1
inactive: [1] 44.1% | [2] 24.2% | [3] 12.9% | [4] -9.4% | [5] 34.2% | [6] 32.4%

CCCOC1NC(=O)Oc2ccccc21 (stereo unspecified)
inactive: [1] -14.8% | [2] -6.1% | [3] -0.9% | [4] -30.4% | [5] -1.55% | [6] 13.8%

C1CCc2nc3c(nc2C1)CCCC3
inactive: [1] 9.75% | [2] 1.6% | [3] 1.7% | [4] -9.65% | [5] -0.5% | [6] 7%

C=C1C(=O)O[C@@H]2C3=C(C)C(=O)C=C[C@]3(C)CC[C@@H]12
inactive: [1] 5.3% | [2] 9.05% | [3] 8.55% | [4] 0.8% | [5] 6.6% | [6] -14.3%

Nc1ncnc2c1nnn2C1C=CC(COS(N)(=O)=O)C1 (stereo unspecified)
inactive: [1] 12.2% | [2] 3.75% | [3] 3.7% | [4] -6% | [5] 8.25% | [6] 18.6%

O=C(O)c1[nH]c2ccccc2c(=O)c1-c1ccccc1
inactive: [1] 11.7% | [2] -31.5% | [3] 0.95% | [4] -14.3% | [5] 1.05% | [6] -19.4%

COc1cc(Br)c(Br)cc1Br
inactive: [1] 6.8% | [2] 4.35% | [3] -17.7% | [4] 12.5% | [5] 4.9% | [6] 10.5%

CC(=O)c1cc([N+](=O)[O-])c(O)c([N+](=O)[O-])c1O
inactive: [1] 20.4% | [2] -2.2% | [3] -14.6% | [4] 12.2% | [5] 7.8% | [6] 8.65%

C/C(=N\N=P(c1ccccc1)(c1ccccc1)c1ccccc1)C(C)(C)C
inactive: [1] 8.35% | [2] 10.2% | [3] 1.75% | [4] 11.9% | [5] 4.5% | [6] 31.7%

CCOC(=O)C(/C(=N\NC(=O)OC)C(=O)Nc1cc(OC)ccc1OC)c1cnc2ccccc2n1 (stereo unspecified)
inactive: [1] -6.15% | [2] -2.75% | [3] -45.4% | [4] 18.8% | [5] 15.4% | [6] 0.7%

Nc1nc2[nH]c(=O)cnc2c(=O)[nH]1
inactive: [1] -17.8% | [2] -32.3% | [3] -26.2% | [4] -0.1% | [5] -27.5% | [6] -20.7%

CSCCCS/C1=C/CCCCCCCCCC1
inactive: [1] -1.85% | [2] 11% | [3] -21.9% | [4] 14.8% | [5] -9.35% | [6] -38.6%

CC(=O)NC1=N/C(=C\c2ccc(Cl)cc2)C(=O)N1/C=C1\C(=O)Oc2ccccc2C1=O
inactive: [1] 50% | [2] 13.9% | [3] 24.9% | [4] 26% | [5] 49.7% | [6] 41.9%

COc1ccc(C(C)=O)cc1
inactive: [1] 34.5% | [2] 18.8% | [3] 30.6% | [4] 37.1% | [5] 29.9% | [6] 18.9%

CC(C)(C)NC(=O)C12C3C4C1C1C2C3C41C(=O)NC(C)(C)C (stereo unspecified)
inactive: [1] -19.3% | [2] -9% | [3] -15.9% | [4] -39.7% | [5] -26.1% | [6] -19.5%

CC(C)(C)C(=O)C(C#N)C(=O)C(C)(C)C
inactive: [1] 8.75% | [2] -19.9% | [3] -7.45% | [4] 16.1% | [5] -19.9% | [6] -14.2%

CCOC(=O)c1cc(C)nc2c1c(=O)n(-c1ccccc1)c(=O)n2CCCCN1CCN(c2ccccc2)CC1
inactive: [1] -1.7% | [2] -13.2% | [3] 4.8% | [4] 3.25% | [5] -21.8% | [6] -29.1%

O=C(O)C1CC[N-]CC1.O=C(O)C1CC[N-]CC1.[NH2-].[NH2-].[Pt+4]
inactive: [1] -5.4% | [2] 14.8% | [3] 2.2% | [4] 12.7% | [5] 2.6% | [6] 18.4%

Clc1ccc(C=Nc2ccccc2)c(Cl)c1
inactive: [1] 23.9% | [2] 10.8% | [3] 20.9% | [4] 11.5% | [5] -2.75% | [6] 26.6%

COc1ccc(/C=C/c2onc3c(=O)n(C)nc(-c4ccccc4)c23)cc1
inactive: [1] -22.4% | [2] -25.1% | [3] -9.2% | [4] -11.4% | [5] -2.55% | [6] -26.2%

COCC(OC)C(Cl)C(=O)Nc1ccc(Br)cc1 (stereo unspecified)
inactive: [1] 14.6% | [2] 31.1% | [3] 15.2% | [4] -14.4% | [5] 28.9% | [6] 10.8%

O.O.O=c1cc(Cl)[nH]c(=O)[nH]1.[NH2-].[NH2-].[Pt+4]
inactive: [1] -21.9% | [2] -18.1% | [3] -2.4% | [4] -47.6% | [5] 2.65% | [6] 35.7%

COc1ccc(/C(=N\NC(=O)C(=O)NN)C(c2ccc(OC)cc2)C2(O)C(=O)Nc3ccccc32)cc1 (stereo unspecified)
inactive: [1] -19.6% | [2] -20.2% | [3] -22.6% | [4] -65.1% | [5] 12.9% | [6] -18.1%
